# USP1 inh: blocks the human USP1/UAF1 deubiquitinase complex; Potency, µM (series often up to 57.1 µM), without a hit: at the highest dose activity change, negative = inhibition, hits mostly inhibitors; AID 743255; 390,000 compounds, 0.23% hits; recombinant USP1/UAF1, Ub-Rhodamine cleavage fluorescence; O94782; further: on the % scale 0 is the no-effect control and ±100 the full control effect; nearly all actives have a fitted effect of over 60% in size
# Target sequence (O94782 whole entry, looked up): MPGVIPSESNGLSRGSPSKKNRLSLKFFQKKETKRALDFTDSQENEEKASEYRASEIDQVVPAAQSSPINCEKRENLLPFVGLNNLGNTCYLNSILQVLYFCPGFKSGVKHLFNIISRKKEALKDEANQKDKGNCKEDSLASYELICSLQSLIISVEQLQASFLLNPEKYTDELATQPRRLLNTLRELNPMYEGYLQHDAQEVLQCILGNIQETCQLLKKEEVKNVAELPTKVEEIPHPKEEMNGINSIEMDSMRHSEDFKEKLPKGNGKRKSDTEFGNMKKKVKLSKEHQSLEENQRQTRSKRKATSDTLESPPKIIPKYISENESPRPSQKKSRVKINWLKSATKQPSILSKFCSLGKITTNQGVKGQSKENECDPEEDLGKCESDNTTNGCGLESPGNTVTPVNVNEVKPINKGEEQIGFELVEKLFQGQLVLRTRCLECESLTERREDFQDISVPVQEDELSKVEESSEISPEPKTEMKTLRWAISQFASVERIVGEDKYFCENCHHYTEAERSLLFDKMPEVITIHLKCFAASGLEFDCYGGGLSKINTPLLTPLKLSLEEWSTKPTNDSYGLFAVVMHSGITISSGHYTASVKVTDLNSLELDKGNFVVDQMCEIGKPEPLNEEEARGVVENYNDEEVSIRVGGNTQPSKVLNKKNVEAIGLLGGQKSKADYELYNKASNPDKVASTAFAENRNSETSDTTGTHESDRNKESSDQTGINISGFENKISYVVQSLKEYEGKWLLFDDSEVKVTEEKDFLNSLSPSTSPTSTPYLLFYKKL
#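 USP1/UAF1 complex at 1 nM was preincubated with compound for 15 min at room temperature, then Ub-Rho substrate (150nM final) was added. Fluorescence (480/540 nm) was read kinetically, 6 reads every 60 seconds.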
# EPAC1 ag: agonists of human EPAC1. Potency, µM (doses to about 154 µM), for the others: at the highest dose activation, actives largely listed as activators. EPAC1 agonist qHTS, biochemical assay; response scale: 100% = response to 6.5 mM cAMP. 360,000 compounds, 0.073% hits; further: nearly all actives have a fitted effect of over 60% in size
#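 Read-out is the fluorescence drop as BODIPY-GDP leaves Rap1B (480 nm excitation, 540 nm emission), recorded every 5 minutes over 30 minutes. Reactions held 100 nM EPAC1, 250 nM Rap1B–BODIPY-GDP and 50 uM GDP, with 6.5 mM cAMP setting full activation.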
# EPAC2 antagonist: blocks human EPAC2 exchange factor | Potency, µM (titrated, usually from 114 µM), without a hit: at the highest dose activity, negative = inhibition, usual class: inhibitors | Q8WZA2 | 360,000 compounds, 0.18% hits | EPAC2 GEF exchange of Rap1B-BODIPY-GDP, fluorescence; further: on the % scale 0 is the no-effect control and ±100 the full control effect; nearly all actives have a fitted effect of over 45% in size
# EPAC2 ag: activates human EPAC2 exchange factor. EPAC2 activation, biochemical qHTS; response scale: 100% = 6.5 mM cAMP response. Potency, µM (series often up to 154 µM), for inactives: at the top dose activation, usual class: activators. 360,000 compounds, 0.079% hits. AID 720711; further: nearly all actives have a fitted effect of over 50% in size
#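 Nucleotide exchange monitored as fluorescence drop when BODIPY-GDP leaves Rap1B. Reaction: 100 nM EPAC2, 250 nM RAP1B-BODIPY-GDP, 50 uM GDP, room temperature, kinetic read over 30 min. Activity expressed relative to 6.5 mM cAMP.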
# EPAC1 antag: EPAC1 (human) antagonism. O95398. EPAC1 GEF assay, Rap1b-BODIPY-GDP exchange fluorescence. Potency, µM (top dose mostly 115 µM), for inactives: top-dose activity change, negative = inhibition, usual class: inhibitors. 360,000 compounds, 0.14% hits. AID 720709;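 further: plate controls were vehicle for no effect and positive control for full effect; nearly all actives have a fitted effect of over 50% in size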
# BRCA1 expr act: activators of BRCA1 expression; MCF7-BRCA1-FFLuc reporter, luminescence, 48 h; response scale: scaled: vehicle 0%, 10 µM genistein 100%; AID 624202; 380,000 compounds, 1.1% hits; Potency, µM (doses to about 46.1 µM), for inactives: top-dose activation, most hits filed as activators; further: nearly all actives have a fitted effect of over 80% in size
#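 Luminescence from a BRCA1-driven firefly luciferase in MCF7 cells was read after 48 h compound exposure at 37 C. Data normalized against DMSO and a 10microM genistein activation control, then curve-fitted across the titration.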
# * hit, by the source's call; ? = inconclusive; . = not tested or not shown. This is a sample that favours compounds with a hit; in the whole collection about 1.4% have one here. The call rests on the fitted dose curve; in most records, active means well fitted curve in the direction sought with a large enough effect; inconclusive means small, poorly fitted or top-dose-only effect, or another doubt; inactive means no such curve, though single readings can be large; an effect the other way counts as inactive or inconclusive. Potency means the concentration at half of the fitted maximal effect.
SMILES,USP1 inh,EPAC1 ag,EPAC2 antagonist,EPAC2 ag,EPAC1 antag,BRCA1 expr act
Cc1[nH][nH]c(=O)c1C(c1c(C)[nH][nH]c1=O)c1cn(Cc2ccc(F)cc2)c2ccccc12,?,19%,-14%,3%,-25%,-24%
Cc1ccccc1/C=C1\CCCc2ccccc2C1=O,-16%,3%,11%,2%,7%,7.1µM*
COc1cc(Cl)c(C)cc1NC(=O)CSCc1nc(-c2ccc(OC)c(OC)c2)no1,-18%,.,.,.,.,.
O=C(NC(c1ccc2c(c1)OCO2)c1ccccn1)C1CCN(CCOc2ccccc2)CC1 (stereo not given),.,2%,2%,9%,-2%,3%
Cc1cccc(C(=O)N=c2c(C#N)cc3c(=O)n4cccc(C)c4nc3n2Cc2ccco2)c1,?,0%,0%,-1%,50µM*,-35%
CCNC(=O)c1sc2cc(C)ccc2c1Cl,-13%,4%,-20%,15%,19%,7.1µM*
O=C(Nc1nsc(-c2ccccc2)n1)c1ccc(F)cc1,2%,1%,3%,7%,-12%,11µM*
CCN(CC)c1c(C)nc2ccc(C(=O)N3CCN(C(=O)c4ccco4)CC3)cn12,.,-1%,4%,-14%,-18%,14%
COC(=O)c1ccc(NC(=O)c2cc3cc4ccc(OC)c(Cl)c4nc3s2)cc1,-19%,.,.,.,.,.
O=C(O)CCCN1C(=O)/C(=C\c2ccccc2OCc2ccccc2)SC1=S,?,-1%,?,7%,50µM*,-22%
Cc1cc(/C=N/NC(=O)c2ccncc2)c(C)n1-c1ccccc1,12%,-1%,-12%,-8%,-4%,7.9µM*
COc1ccc(C(=O)Nc2cc(C(C)C)c(O)c(S(=O)(=O)c3ccc(OC)cc3)c2C)cc1,?,.,.,.,.,5.6µM*
CCC[n+]1c(/C=C/c2c(OC)cc(OC)cc2OC)ccc2ccccc21,.,.,.,.,.,-2%
Cc1ccc2nc(-c3ccc(N4C(=NC(=O)CCC(=O)O)SC5CS(=O)(=O)CC54)cc3)sc2c1 (stereo not given),-2%,-9%,3%,-17%,-1%,5.6µM*
CC(=O)Oc1cccc(Nc2ncnc3ccccc23)c1,-7%,16%,15%,10%,-21%,5%
O=C(/C=C/c1ccccc1)Nc1ccc(Cl)cn1,-7%,-1%,4%,2%,23%,3.5µM*
NS(=O)(=O)c1ccc(CNC(=O)c2ccc3ccccc3n2)cc1,-3%,9%,9%,12%,6%,-18%
Cc1ccc(NC(=O)CCC(=O)c2cccs2)c(O)c1,-10%,9%,-5%,6%,8%,11µM*
CC1CCc2c(C(=O)NCC3CCCO3)csc2C1 (stereo not given),-7%,-5%,9%,4%,5%,11µM*
CCSc1nnc(NC(=O)c2ccccc2C)s1,2%,10%,-6%,-10%,7%,10µM*
COc1ccccc1C(=O)Nn1cnc2ccccc2c1=O,-5%,0%,11%,1%,-3%,10µM*
Fc1ccc(CSc2ccc(-c3cccs3)nn2)cc1,-23%,-12%,6%,12%,8%,10µM*
CC(=O)c1sc(NC(=O)c2ccc(Cl)cc2)nc1C,-11%,9%,8%,15%,9%,3.2µM*
O=[N+]([O-])c1ccc(-c2nc3ccc([N+](=O)[O-])cc3[nH]2)cc1,-8%,3%,13%,1%,4%,-24%
CCn1c(C(=O)NCc2ccccc2C)cc2oc3ccccc3c21,-3%,.,.,.,.,.
SMILES,USP1 inh,EPAC1 ag,EPAC2 antagonist,EPAC2 ag,EPAC1 antag,BRCA1 expr act
CN(C)c1ccc(/C=C/c2ccc3cc(N)ccc3n2)cc1,.,.,.,.,.,-74%
Cc1occc1C(=O)NCCCCNC(=O)c1ccoc1C,-8%,4%,7%,-8%,7%,5%
COc1cccc(NC(=O)c2sc3nc4n(c(=O)c3c2C)CCC4)c1,-8%,5%,1%,1%,8%,10µM*
Cc1cc(NS(=O)(=O)c2ccc(NC(=O)CCCOc3cccc(C)c3C)cc2)no1,-5%,15%,2%,8%,-7%,-8%
O=C1NC(=O)C(=Cc2ccccc2[N+](=O)[O-])S1,?,5%,79µM*,11%,50µM*,-75%
CC(NC(=O)COc1ccccc1-c1ccccc1)c1ccccc1 (stereo not given),-14%,1%,40µM*,6%,-17%,-23%
CSc1ccccc1NC(=O)Nc1ccccc1,-11%,-3%,-1%,11%,2%,65%
COC(=O)CCC(=O)OC1(C)C(=O)C2=CN(C3CCCC3)C(c3ccc(OC)cc3)=CC2=C(Br)C1=O (stereo not given),25µM*,-13%,-20%,10%,2%,4%
CCCCCNC(=O)C(c1cc2ccccc2o1)n1c(=O)c(-c2ccco2)nc2ccccc21 (stereo not given),.,-27%,?,-18%,56µM*,.
CCC(=O)Nc1ccc(NC(=O)c2cccc(OC)c2)nc1,-9%,3%,-1%,4%,9%,11µM*
CSc1cccc(NC(=O)c2sc3nc4n(c(=O)c3c2C)CCC4)c1,-15%,6%,-9%,8%,0%,8.9µM*
Cc1ccc(C(=O)CC(=O)c2ccccc2)cc1,-2%,7%,1%,10%,-12%,5µM*
O=C(CC(=O)OCc1ccccc1)OCc1ccccc1,-20%,-1%,-6%,5%,-26%,11%
O=C1C(Cl)=C(NCCc2ccccc2)C(=O)N1CCc1ccccc1,-6%,7%,-1%,-3%,-15%,7.9µM*
COc1ccccc1NC(=O)C(=O)NCCc1csc(-c2cccc(F)c2)n1,1%,.,.,.,.,.
CN(C(=O)Cn1cc([N+](=O)[O-])ccc1=O)C1CCCCC1,-4%,8%,5%,4%,-2%,-19%
COc1ccccc1N1C(=O)S/C(=C\c2cc(C)n(C)c2C)C1=O,-16%,-106%,-24%,-18%,-15%,5.6µM*
CCN(CC)C(=O)C(=O)Nc1ccc(F)c(Cl)c1,-13%,-7%,21%,3%,23%,8.9µM*
O=c1cc(CSc2ccc(Cl)cc2)[nH]c2[nH]n(-c3ccccc3)c(=O)c12,-22%,2%,-25%,0%,?,1%
Cc1ccc(NC(=O)C(=Cc2ccc(C(=O)O)cc2)C(=O)Nc2ccc(C)cc2C)c(C)c1,-29%,-8%,7%,-1%,-11%,-85%
